Growth data for 8 compounds are collected here from PubChem BioAssay (NCI).

This is part of a sample that, as a whole, favours compounds with a hit. Of some 83,000 tested, about 20% had one in any assay.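 Single-dose data. Exposure time 48 hours. Values below 10 considered active.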 Values without a mark were called inactive. Active and inactive are the calls of the source.

Test in all cases: NCI-60 one-dose screen, 48 h (100 = growth as untreated, 0 = no growth, -100 = all killed)
Common to all, as to details: 10 µM unless noted

Assay [1] relates to HT29 colon.
For assay [2], the system named is SNB-75 CNS.
Assay [3] deals with SNB-19 CNS.
Assay [4] has as its system U251 CNS.
The subject of assay [5] is PC-3 prostate.
The test system of assay [6] is SK-MEL-5 melanoma.
Assay [7] relates to UACC-62 melanoma.
In assay [8] the test system is LOX IMVI melanoma.
Assay [9] relates to SK-MEL-28 melanoma.
Assay [10] has as its system SK-MEL-2 melanoma.
The subject of assay [11] is EKVX NSCLC.
Assay [12] deals with SN12C renal.
The test system of assay [13] is UO-31 renal.
Assay [14] deals with TK-10 renal.
Assay [15] has as its system ACHN renal.
Assay [16] concerns CAKI-1 renal.
The subject of assay [17] is A498 renal.
Assay [18] relates to CCRF-CEM leukemia.
Assay [19] relates to MOLT-4 leukemia.
Assay [20] concerns SR leukemia.

Consider `Cc1c(C(N)=O)sc2ncn(Cc3ccccc3)c(=O)c12`, for which the growth was 103% in assay [1]; 92.6% in assay [2]; 102% in assay [3]; 96.9% in [4]; 113% in assay [5]; 103% in assay [6]. Also, the growth in [7] is 102%; in assay [8], 89.6%; in assay [9] it was 112%; in assay [10], 109%; in assay [11] it was 122%; in [12], 97.8%. Besides, the growth in [13] was 61.7%; in assay [14], 87.8%; in assay [15], 99.6%; in assay [16], -1.53% (active); in assay [17], 121%; in [18] it was 138%. Also, the growth is 114% in assay [19] and 92.8% in assay [20].
Consider `COC(=O)[C@]1(C(C)C)N[C@H](c2cn(-c3ccccc3)nc2-c2ccccc2)[C@@H]2C(=O)N(c3ccc(Cl)cc3)C(=O)[C@@H]21`, for which the growth in [1] was 98.1%; in assay [2] it was 86.1%; in assay [3], 99.1%; in assay [4] it was 97.4%; in [5], 89.9%; in assay [6], 101%. The growth is 101% in [7]; 92.1% in [8]; 114% in assay [9]; 86.9% in [10]; 102% in assay [11]; 97.3% in assay [12]. Besides, the growth in [13] was 59.5%; in assay [14], 113%; in assay [15], 93.9%; in assay [16], 77.5%; in [17] it was 107%.
`COc1ccc(C(=O)/C=C/c2c(Cl)nc3c(c(C)nn3-c3ccccc3)c2-c2ccc(Br)cc2)cc1`: the growth in [1] is 100%; in assay [2], 88.2%; in [3] it was 101%; in assay [4], 110%; in [5], 107%; in assay [6], 101%. In addition, the growth in [7] was 91.8%; in assay [8], 96.4%; in assay [9] it was 106%; in [10], 93.8%; in assay [11], 109%; in assay [12], 99.4%. For the same compound, the growth in assay [13] was 88.1%; in assay [14], 106%; in [15], 101%; in assay [16] it was 100%; in [17], 112%.
Regarding `COc1cc2cn3c4ccc(O)cc4nc(N)c3c2cc1OC`, the growth in assay [1] was 24.3%; in assay [2], 2.21% (active); in assay [3], 20.5%; in assay [4], 4.61% (active); in [5], 35.8%; in assay [6], -54.9% (active). For the same compound, the growth in assay [7] was -59.4% (active); in assay [8], -40.5% (active); in assay [9], 39%; in assay [10] it was 21.2%; in assay [11], 48.7%; in assay [12] it was 18.6%. The growth in assay [13] was 1.49% (active); in [14] it was 50.4%; in assay [15], -3.69% (active); in [16] it was -4.04% (active); in [17], -14.4% (active); in [18], 21.1%. Besides, the growth in [19] is 8.22% (active).
`CCN(CC)CCOc1ccc(C2=C(c3ccccc3)CCc3cc(OC)ccc32)cc1`: the growth in assay [1] is -50% (active); in [2], 44.2%; in [3], 53.8%; in assay [4] it was 22.2%; in assay [5] it was 7.49% (active); in assay [6], -68% (active). Also, the growth was -60.2% (active) in assay [7]; -59.6% (active) in [8]; -96.2% (active) in assay [9]; -83.1% (active) in assay [10]; 54.4% in assay [11]; 52.3% in assay [12]. In addition, the growth in assay [13] is -76.7% (active); in assay [14], -21.1% (active); in assay [15], 50.5%; in assay [16], -26.1% (active); in assay [17], -4.36% (active); in assay [18], -37.8% (active). For the same compound, the growth in [19] was -49.7% (active); in [20] it was -42.1% (active).
As for `Cc1nn(-c2ccc(Cl)cc2)c2nc3c(nc12)c(=O)oc1ccccc13`, the growth in [1] is 99.7%; in [2], 92.1%; in assay [3], 100%; in assay [4], 93.9%; in [5], 106%; in [6], 114%. Further, the growth in assay [7] is 102%; in assay [8], 101%; in assay [9], 110%; in assay [10] it was 107%; in assay [11], 108%; in assay [12], 101%. Further, the growth in assay [13] is 101%; in [14] it was 107%; in assay [15] it was 99.8%; in assay [16], 98.3%; in [17], 95%.
Consider `Nc1ccc2c3c(cccc13)-c1ccccc1-2`, for which the growth is 108% in [1]; 74.2% in assay [2]; 97.7% in [3]; 94.9% in assay [4]; 73% in assay [5]; 98.4% in assay [6]. Also, the growth in assay [7] is 84.7%; in assay [8], 91.7%; in [9], 110%; in assay [10], 105%; in assay [11], 87.4%; in assay [12] it was 55.8%. The growth was 32.3% in assay [13]; 116% in assay [14]; 95.2% in assay [15]; 69.4% in assay [16]; 85.9% in [17]; 25.1% in [18]. Moreover, the growth in [19] was 32.4%; in assay [20], 93.1%.
As to `Cc1cc(O)c2c(c1)C[C@H]1[C@@H]3CC[C@H]4CC(=O)CC[C@]4(C)[C@H]3CC(=O)[C@]21C`, the growth is 67.6% in assay [1]; 98.4% in assay [2]; 94.5% in assay [3]; 81.6% in [4]; 80.9% in assay [5]; 73.3% in assay [6]. Also, the growth in [7] was 57.4%; in assay [8] it was 85.1%; in [9] it was 101%; in assay [10], 83.3%; in [11], 49.8%; in [12], 81.3%. The growth in [13] is 113%; in [14], 92.5%; in [15], 94.7%; in assay [16], 83.9%; in assay [17] it was 103%; in [18], 58.8%. The growth is 53.7% in assay [19] and 59.2% in assay [20].
